The values below come from PubChem BioAssay (NCATS).

Inconclusive results are not listed. Unmarked numbers belong to inactive results. Activity calls are given as the source filed them. Calls come from the whole dose curve; as a rule, active = well fitted cell-killing curve with a large enough effect; inconclusive = small, poorly fitted or top-dose-only effect, or effect the other way; inactive = no such curve, though single readings can be large or run the other way.
Potency is the fitted concentration of half-maximal effect.

A short description of the first experiment: Quantitative High-Throughput drug screen in 47 multiple myeloma cell lines against the NCATS MIPE library collection: OPM1_PLB cell viability assay (AID 1918989). Note: nearly all actives have a fitted effect of over 40% in size. Particulars: CellTiter-Glo, 48 h; series mostly up to 45.8 µM. An outline of the steps: (§1)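 500 cells/well; MIPE 4.0 drugs pin-transferred; 48 h, 37C, 5% CO2. CellTiter-Glo, 5 min RT, luminescence. Controls: DMSO 100%, media 0%.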
With `C=CC(=O)Nc1cc(NC(=O)c2ccc(C)c(NC(=O)c3ccno3)c2)cc(C(F)(F)F)c1`, the Potency is 23.5 µM (active).

For `Cn1cc(C[C@@H](N)C(=O)O)c2ccccc21`, the Potency entry is “inactive”.

For `CC(C(C)N1CC(=O)NC(=O)C1)N1CC(=O)NC(=O)C1` (stereo unspecified), the Potency entry was “inactive”.

Turning to `NC(=O)c1ncn([C@@H]2O[C@H](CO)[C@@H](O)[C@@H]2O)c1O`, the Potency result is “inactive”.

With `Cc1[nH]c(C=C2C(=O)Nc3ccccc32)c(C)c1CCC(=O)O`, the Potency was 23.5 µM (active).

For `COc1cc2c(cc1O)CCC1C2CC[C@@]2(C)C1CC[C@@H]2O` (stereo partly specified), the Potency is 5.26 µM (active).

For the molecule `COc1cc2ncnc(Nc3cccc(Br)c3)c2cc1OC`, the Potency was 7.43 µM (active).

Turning to `COc1cc(C(=O)NC2CCN(C)CC2)ccc1Nc1ncc2c(n1)N(C1CCCC1)CCC(=O)N2C(C)C`, the Potency was 20.9 µM (active).

With `C#C[C@]1(O)CC[C@@H]2[C@@H]3CCc4cc(O)ccc4[C@H]3CC[C@@]21C`, the Potency was 23.5 µM (active).

As to `N#Cc1c(C2CCNCC2)cc(-c2c(O)cccc2OCC2CC2)nc1N`, the Potency is 20.9 µM (active).

Turning to `CCc1cc(C(C)=NOCc2ccc(C3CCCCC3)c(C(F)(F)F)c2)ccc1CN1CC(C(=O)O)C1`, the Potency was 18.7 µM (active).

On to `Nc1nc2c(c(=O)[nH]1)N(C=O)[C@H](CNc1ccc(C(=O)N[C@@H](CCC(=O)O)C(=O)O)cc1)CN2`, for which the Potency result is “inactive”.

Take `Cc1onc(-c2ccccc2)c1C(=O)N[C@@H]1C(=O)N2[C@@H](C(=O)O)C(C)(C)S[C@@H]12`: the Potency result was “inactive”.

`COC(=O)C1C2CC3c4[nH]c5cc(OC)ccc5c4CCN3CC2CC(OC(=O)c2cc(OC)c(OC)c(OC)c2)C1OC` (stereo unspecified): the Potency was 23.5 µM (active).

`CC(O)(C#Cc1ccc2c(c1)N(c1nc(N)ncc1Cl)CC2)c1nccs1` (stereo unspecified): the Potency was 14.8 µM (active).

Consider `O=C(O)c1ccc(Nc2ncc3c(n2)-c2ccc(Cl)cc2C(c2c(F)cccc2F)=NC3)cc1`, for which the Potency was 5.9 µM (active).

Regarding `CN1CCCN(C(=O)c2cccc(-c3ccc(C=C4C(=O)Nc5ccc(Cl)cc54)o3)c2)CC1`, the Potency is 23.5 µM (active).

Regarding `CC(C)(O)CC[C@@H](O)[C@](C)(O)[C@H]1CC[C@@]2(O)C3=CC(=O)[C@@H]4C[C@@H](O)[C@@H](O)C[C@]4(C)[C@@H]3CC[C@]12C`, the Potency result was “inactive”.

Turning to `NC(=O)c1ncn([C@@H]2O[C@H](CO)[C@@H](O)[C@@H]2O)c1N`, the Potency entry is “inactive”.

Regarding `COc1cc(CCc2cc(NC(=O)c3ccc(N4C[C@@H](C)N[C@@H](C)C4)cc3)n[nH]2)cc(OC)c1`, the Potency is 14.8 µM (active).

As for `C[C@@H](Cc1cc2c(c(C(N)=O)c1)N(CCCO)CC2)NCCOc1ccccc1OCC(F)(F)F`, the Potency result was “inactive”.

Regarding `C[C@]12CC[C@@H]3c4ccc(O)cc4CC[C@H]3[C@H]1CC[C@H]2O`, the Potency was 16.6 µM (active).

Turning to `FC(F)(F)c1ccc(Nc2nc3ccc(Oc4ccnc(-c5ncc(C(F)(F)F)[nH]5)c4)cc3[nH]2)cc1`, the Potency was 20.9 µM (active).

As for `C[C@H](NC(=O)[C@@H](O)c1cc(F)cc(F)c1)C(=O)N[C@@H]1C(=O)N(C)c2ccccc2-c2ccccc21`, the Potency result is “inactive”.

For the molecule `O=C(CN1C(=O)C2(CCCC2)NC[C@H]1c1cc(F)cc(F)c1)Nc1ccc2c(c1)C[C@@]1(C2)C(=O)Nc2ncccc21`, the Potency entry was “inactive”.

Regarding `OC[C@@H](O)[C@@H](O)[C@H](O)[C@@H](O)CO`, the Potency result is “inactive”.

As for `N[C@H]1CN(c2c(F)cc3c(=O)c(C(=O)O)cn(C4C[C@@H]4F)c3c2Cl)CC12CC2` (stereo partly specified), the Potency entry is “inactive”.

Regarding `NS(=O)(=O)OC[C@@H]1C[C@@H](n2ccc3c(N[C@H]4CCc5ccccc54)ncnc32)C[C@H]1O`, the Potency is 16.6 µM (active).

For the molecule `Cn1cc(C=CC(=O)c2cccc(F)c2)cc1C=CC(=O)NO`, the Potency was 23.5 µM (active).

In the case of `O=C(Nc1nnc(-c2ccco2)o1)c1cc(-c2ccccc2)nc2ccccc12`, the Potency is 20.9 µM (active).

For `c1ccc2c(Oc3nc(Nc4ccc(N5CCOCC5)cc4)c4ncn(C5CCCCC5)c4n3)cccc2c1`, the Potency entry is “inactive”.

With `COc1ccc(Nc2nccc(NCCO)n2)cc1`, the Potency entry is “inactive”.

A further experiment in a line: Quantitative High-Throughput drug screen in 47 multiple myeloma cell lines against the NCATS MIPE library collection: SKMM1_PLB cell viability assay (AID 1919863). Note: nearly all actives have a fitted effect of over 35% in size. Conditions: SKMM1 myeloma viability, CellTiter-Glo ATP, 48 h; viability: hits give low values. An outline of the steps: as §1
Take `CC(Cc1ccc(O)c(O)c1)(NN)C(=O)O` (stereo unspecified): the Potency is 16.6 µM (active).

For `C=CC(=O)Nc1cc(NC(=O)c2ccc(C)c(NC(=O)c3ccno3)c2)cc(C(F)(F)F)c1`, the Potency is 18.7 µM (active).

Regarding `CC(C(C)N1CC(=O)NC(=O)C1)N1CC(=O)NC(=O)C1` (stereo unspecified), the viability was 134%.

Consider `NC(=O)c1ncn([C@@H]2O[C@H](CO)[C@@H](O)[C@@H]2O)c1O`, for which the viability is 102%.

For the molecule `N#Cc1c(C2CCNCC2)cc(-c2c(O)cccc2OCC2CC2)nc1N`, the Potency was 18.7 µM (active).

Take `CCc1cc(C(C)=NOCc2ccc(C3CCCCC3)c(C(F)(F)F)c2)ccc1CN1CC(C(=O)O)C1`: the Potency was 18.7 µM (active).

Take `CCn1c(=O)c2c(nc(C=Cc3ccc(OC)c(OC)c3)n2C)n(CC)c1=O`: the viability is 123%.

As to `Cc1onc(-c2ccccc2)c1C(=O)N[C@@H]1C(=O)N2[C@@H](C(=O)O)C(C)(C)S[C@@H]12`, the viability was 123%.

Regarding `CN1CCCN(C(=O)c2cccc(-c3ccc(C=C4C(=O)Nc5ccc(Cl)cc54)o3)c2)CC1`, the Potency was 14.8 µM (active).

Turning to `NC(=O)c1ncn([C@@H]2O[C@H](CO)[C@@H](O)[C@@H]2O)c1N`, the viability was 159%.

Turning to `O=C(CN1C(=O)C2(CCCC2)NC[C@H]1c1cc(F)cc(F)c1)Nc1ccc2c(c1)C[C@@]1(C2)C(=O)Nc2ncccc21`, the viability is 120%.

In the case of `N=c1ccn2c(n1)O[C@H]1[C@@H](O)[C@@H](CO)O[C@H]12`, the Potency was 0.148 µM (active).

Take `OC[C@@H](O)[C@@H](O)[C@H](O)[C@@H](O)CO`: the viability is 122%.

With `C[C@H](O)[C@@H]1C(=O)N2C(C(=O)O)=C(S[C@@H]3CN[C@H](CNS(N)(=O)=O)C3)[C@@H](C)[C@@H]12`, the viability was 105%.
